In PubChem BioAssay (EPA / NIEHS):
Several values for one entry are separate records, joined by “and”; a condition that tells them apart may be missing. Equal values may be shown once. Some compounds were tested as several samples or in several runs, with calls that do not always agree. Activity calls are given as the source filed them. The calls were made as follows: active = hit-call score of the fitted dose curve at least 0.9, where 1 is the maximum; inactive = score below 0.9.

What was measured:
[1] = read-out: Forkhead box O1 (FOXO1), FOXO1 (gene 2308); test: LTEA_HepaRG_FOXO1: Life Technologies and Expression Analysis (LTEA) Assay for Forkhead box O1 (FOXO1) using HepaRG (AID 2283456); details: mRNA level, 48 h; actives raise or lower the signal
In short: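 HepaRG, 48 h exposure, 8-pt half-log series from 100 uM in 0.5% DMSO, duplicates; Fluidigm qRT-PCR mRNA, housekeeping-normalised; bidirectional fit vs DMSO baseline.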

[2] = read-out: growth arrest and DNA damage 45 (GADD45A), GADD45A (gene 1647); test: LTEA_HepaRG_GADD45A: Life Technologies and Expression Analysis (LTEA) Assay for growth arrest and DNA damage 45 (GADD45A) using HepaRG (AID 2283458); details: mRNA level, 48 h; actives raise or lower the signal
In short: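 HepaRG, 48 h exposure, 8 conc. (top 100 uM, half-log steps), 0.5% DMSO vehicle, duplicates. Read-out: qRT-PCR mRNA level, housekeeping-normalized (ACTB/GAPDH/POLR2A). Curves fit bidirectionally vs DMSO baseline.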

[3] = read-out: Forkhead box O3 (FOXO3), FOXO3 (gene 2309); test: LTEA_HepaRG_FOXO3: Life Technologies and Expression Analysis (LTEA) Assay for Forkhead box O3 (FOXO3) using HepaRG (AID 2283459); details: mRNA level, 48 h; actives raise or lower the signal
In short: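 qRT-PCR readout of FOXO3 transcript, normalized to three housekeeping genes (ACTB, GAPDH, POLR2A); gain or loss fitted against 0.5% DMSO vehicle. HepaRG cells, 48 h chemical exposure, 8-point half-log series, top 100 uM.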

[4] = read-out: ABC Transporter (ABCB1), ABCB1 (gene 5243); test: LTEA_HepaRG_ABCB1: Life Technologies and Expression Analysis (LTEA) Assay for ABC Transporter (ABCB1) using HepaRG (AID 2283460); details: mRNA level, 48 h; actives raise or lower the signal
In short: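 HepaRG, 48 h exposure, 8-pt half-log series from 100 uM, 0.5% DMSO vehicle, duplicates. Readout: ABCB1 transcript by Fluidigm TaqMan qRT-PCR, housekeeping-normalized; bidirectional curve fit vs DMSO baseline.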

[5] = read-out: growth arrest and DNA damage 45 (GADD45B), GADD45B (gene 4616); test: LTEA_HepaRG_GADD45B: Life Technologies and Expression Analysis (LTEA) Assay for growth arrest and DNA damage 45 (GADD45B) using HepaRG (AID 2283461); details: mRNA level, 48 h; actives raise or lower the signal
In short: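 HepaRG, ~100,000 cells/well, 48 h plating; serum-free induction medium; cpd 100 uM top, half-log x8, 0.5% DMSO, duplicate, 48 h; lysis in RLT, RNA isolation, qRT-PCR; norm ACTB/GAPDH/POLR2A; bidirectional fit vs DMSO.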

[6] = read-out: ABC Transporter (ABCC3), ABCC3 (gene 8714); test: LTEA_HepaRG_ABCC3: Life Technologies and Expression Analysis (LTEA) Assay for ABC Transporter (ABCC3) using HepaRG (AID 2283462); details: mRNA level, 48 h; actives raise or lower the signal
In short: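 Human HepaRG, 48 h dosing, 8-pt half-log series from 100 uM, 0.5% DMSO vehicle, duplicates. ABCC3 mRNA by TaqMan qRT-PCR, housekeeping-normalized; bidirectional curve fit vs DMSO.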

[7] = read-out: ABC Transporter (ABCC2), ABCC2 (gene 1244); test: LTEA_HepaRG_ABCC2: Life Technologies and Expression Analysis (LTEA) Assay for ABC Transporter (ABCC2) using HepaRG (AID 2283464); details: mRNA level, 48 h; actives raise or lower the signal
In short: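 HepaRG, 48 h post-plating; serum-free induction medium; cpd 8-pt, 100 uM top, half-log, 0.5% DMSO, duplicate, 48 h. Readout: ABCC2 mRNA by qRT-PCR, norm. ACTB/GAPDH/POLR2A. Bidirectional fit vs DMSO baseline.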

[8] = read-out: Broad substrate specificity ATP-binding cassette transporter ABCG2 (Homo sapiens) (UniProt Q9UNQ0); test: LTEA_HepaRG_ABCG2: Life Technologies and Expression Analysis (LTEA) Assay for ABC Transporter (ABCG2) using HepaRG (AID 2283465); details: mRNA level, 48 h; actives raise or lower the signal
In short: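 HepaRG, 48 h exposure, 8-pt half-log series from 100 uM, 0.5% DMSO vehicle, duplicates. Readout: ABCG2 transcript by qRT-PCR (Fluidigm array), housekeeping-normalized; bidirectional curve fit relative to DMSO baseline.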

[9] = read-out: ATP-citrate lyase (ACLY), ACLY (gene 47); test: LTEA_HepaRG_ACLY: Life Technologies and Expression Analysis (LTEA) Assay for ATP-citrate lyase (ACLY) using HepaRG (AID 2283466); details: mRNA level, 48 h; actives raise or lower the signal
In short: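 qRT-PCR readout of ACLY transcript after 48 h chemical treatment of HepaRG cells; expression normalized to three housekeeping genes. Eight-point half-log series, highest 100 uM, 0.5% DMSO vehicle. Gain or loss fitted against DMSO baseline.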

[10] = read-out: Peroxisomal acyl-coenzyme A oxidase 1 (ACOX1) gene, ACOX1 (gene 51); test: LTEA_HepaRG_ACOX1: Life Technologies and Expression Analysis (LTEA) Assay for Peroxisomal acyl-coenzyme A oxidase 1 (ACOX1) gene using HepaRG (AID 2283467); details: mRNA level, 48 h; actives raise or lower the signal
In short: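 HepaRG, 48 h chemical exposure, 8-pt half-log series from 100 uM top, 0.5% DMSO vehicle, duplicates. Readout: ACOX1 mRNA by Fluidigm qRT-PCR, housekeeping-normalized; bidirectional fit vs DMSO baseline.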

[11] = read-out: Alkaline Phosphatase, Placental (ALPP) gene, ALPP (gene 250); test: LTEA_HepaRG_ALPP: Life Technologies and Expression Analysis (LTEA) Assay for Alkaline Phosphatase, Placental (ALPP) gene using HepaRG (AID 2283468); details: mRNA level, 48 h; actives raise or lower the signal;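 as to AC50: differentiated human HepaRG liver cells in serum-free induction medium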
In short: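 HepaRG, 48 h plating then 48 h dosing, serum-free induction medium, 0.5% DMSO. 8 conc, half-log, max 100 uM, duplicates. Endpoint: ALPP transcript by qRT-PCR, housekeeping-normalized; gain or loss fitted vs DMSO.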

[12] = read-out: Bcl-2 (BAD) gene, BAD (gene 572); test: LTEA_HepaRG_BAD: Life Technologies and Expression Analysis (LTEA) Assay for Bcl-2 (BAD) gene using HepaRG (AID 2283469); details: mRNA level, 48 h; actives raise or lower the signal
In short: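 HepaRG, 48 h exposure, 8-pt half-log curve from 100 uM in 0.5% DMSO, duplicates. Readout: TaqMan qRT-PCR for BAD mRNA, housekeeping-normalised (ACTB/GAPDH/POLR2A); gain or loss fitted against DMSO baseline.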

[13] = read-out: Bcl-2 (BAX) gene, BAX (gene 581); test: LTEA_HepaRG_BAX: Life Technologies and Expression Analysis (LTEA) Assay for Bcl-2 (BAX) gene using HepaRG (AID 2283470); details: mRNA level, 48 h; actives raise or lower the signal
In short: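 qRT-PCR read-out of BAX mRNA, normalized to three housekeeping genes, after 48 h chemical exposure of human HepaRG cells in serum-free induction medium; eight-point half-log series, top 100 uM, 0.5% DMSO vehicle; bidirectional fit versus DMSO.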

[14] = read-out: Alpha-fetoprotein (AFP) gene, AFP (gene 174); test: LTEA_HepaRG_AFP: Life Technologies and Expression Analysis (LTEA) Assay for Alpha-fetoprotein (AFP) gene using HepaRG (AID 2283472); details: mRNA level, 48 h; actives raise or lower the signal
In short: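 qRT-PCR (Fluidigm TaqMan) readout of AFP transcript, normalized to three housekeeping genes, fitted bidirectionally against 0.5% DMSO baseline. HepaRG cells received chemicals for 48 h in serum-free induction medium, top concentration 100 uM, half-log steps.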

[15] = read-out: BCL2L11 (gene 10018); test: LTEA_HepaRG_BCL2L11: Life Technologies and Expression Analysis (LTEA) Assay for Bcl-2 (BCL2L11) gene using HepaRG (AID 2283473); details: mRNA level, 48 h; actives raise or lower the signal
In short: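 Read-out is BCL2L11 transcript level by qRT-PCR, normalized to three housekeeping genes and fitted bidirectionally against 0.5% DMSO vehicle. HepaRG cells received chemicals for 48 h in serum-free induction medium, 100 uM down in half-log dilutions.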

[16] = read-out: Apolipoprotein A-V (APOA5) gene, APOA5 (gene 116519); test: LTEA_HepaRG_APOA5: Life Technologies and Expression Analysis (LTEA) Assay for Apolipoprotein A-V (APOA5) gene using HepaRG (AID 2283474); details: mRNA level, 48 h; actives raise or lower the signal
In short: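 Readout is APOA5 transcript level by qRT-PCR on Fluidigm dynamic arrays, normalized to three housekeeping genes. HepaRG cultures received chemicals for 48 h at up to 100 uM (half-log steps, 0.5% DMSO), with gain or loss scored relative to DMSO.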

[17] = read-out: Apoptosis regulator Bcl-2 (Homo sapiens) (UniProt P10415); test: LTEA_HepaRG_BCL2: Life Technologies and Expression Analysis (LTEA) Assay for Bcl-2 gene using HepaRG (AID 2283475); details: mRNA level, 48 h; actives raise or lower the signal
In short: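 qRT-PCR read-out (Fluidigm TaqMan) of BCL2 transcript, normalised to three housekeeping genes, after 48 h chemical exposure of HepaRG cells; 8-point half-log series, top 100 uM, 0.5% DMSO vehicle. Gain or loss of signal fitted relative to DMSO baseline.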

[18] = CEETOX_H295R_TESTO: CeeTox H295R High-throughput Steroidogenesis Assay for Testosterone (TESTO) (AID 2283457); details: actives raise or lower the signal
In short: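 H295R, passage ≤10, 48 h dosing; media extracted with MTBE → HPLC-MS/MS for testosterone; 7-pt standard curve sets LLOQ/ULOQ; bidirectional fit vs DMSO; MTT viability same wells.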

[19] = read-out: ABC Transporter (ABCB11), ABCB11 (gene 8647); test: LTEA_HepaRG_ABCB11: Life Technologies and Expression Analysis (LTEA) Assay for ABC Transporter (ABCB11) using HepaRG (AID 2283463); details: mRNA level, 48 h; actives raise or lower the signal
In short: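 HepaRG, 48 h exposure, 8-pt half-log CRC top 100 uM, 0.5% DMSO vehicle, duplicates. Readout: TaqMan qRT-PCR of ABCB11 mRNA, housekeeping-normalized (ACTB/GAPDH/POLR2A). Bidirectional fit vs DMSO baseline.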

Measured: AC50

Chain of Broad substrate specificity ATP-binding cassette transporter ABCG2 (Homo sapiens) (Q9UNQ0 whole entry, looked up): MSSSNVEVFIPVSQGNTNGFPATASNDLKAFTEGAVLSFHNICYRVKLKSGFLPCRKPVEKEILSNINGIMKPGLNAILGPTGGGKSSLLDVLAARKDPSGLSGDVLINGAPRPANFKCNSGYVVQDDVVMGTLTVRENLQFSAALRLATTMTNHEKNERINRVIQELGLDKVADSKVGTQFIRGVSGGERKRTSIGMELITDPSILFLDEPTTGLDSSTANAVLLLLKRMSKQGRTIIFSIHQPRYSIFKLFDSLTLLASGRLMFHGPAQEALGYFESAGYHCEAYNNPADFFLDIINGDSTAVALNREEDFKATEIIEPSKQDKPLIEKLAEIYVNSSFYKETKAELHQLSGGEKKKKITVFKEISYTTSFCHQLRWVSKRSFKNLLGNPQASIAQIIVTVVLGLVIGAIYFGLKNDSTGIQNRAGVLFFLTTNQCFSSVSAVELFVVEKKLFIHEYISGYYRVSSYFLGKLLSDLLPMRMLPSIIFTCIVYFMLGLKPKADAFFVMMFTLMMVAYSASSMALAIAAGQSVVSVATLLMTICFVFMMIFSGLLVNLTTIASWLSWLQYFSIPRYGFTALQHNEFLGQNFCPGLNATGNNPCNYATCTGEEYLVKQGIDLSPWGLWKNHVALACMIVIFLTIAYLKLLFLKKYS
Chain of Apoptosis regulator Bcl-2 (Homo sapiens) (P10415 whole entry, looked up): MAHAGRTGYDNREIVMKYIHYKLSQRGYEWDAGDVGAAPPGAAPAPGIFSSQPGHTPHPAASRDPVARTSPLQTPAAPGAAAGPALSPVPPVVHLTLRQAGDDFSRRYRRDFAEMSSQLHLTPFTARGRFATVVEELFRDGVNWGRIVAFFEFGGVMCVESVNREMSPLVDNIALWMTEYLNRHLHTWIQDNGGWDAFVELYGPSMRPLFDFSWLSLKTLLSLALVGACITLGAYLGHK

CO/C=C(/C(=O)OC)c1ccccc1Oc1cc(Oc2ccccc2C#N)ncn1
inactive: [3] | [4] | [6] | [7] | [9] | [12]
active: [1] 77.3 µM and 70.5 µM and 71.8 µM | [2] 87.3 µM and 74.6 µM and 95.4 µM | [4] 23.5 µM | [5] 94.1 µM and 82.7 µM and 84.7 µM | [6] 22.1 µM and 26.1 µM | [7] 86.9 µM and 83.9 µM | [8] 32 µM and 25.5 µM and 12.6 µM | [10] 50 µM and 63.3 µM | [11] 41.4 µM and 50 µM and 34 µM | [13] 77.2 µM and 69 µM and 72.1 µM | [14] 37.9 µM and 69.5 µM and 25.5 µM | [15] 84.5 µM and 73.8 µM and 84.6 µM | [16] 91.8 µM and 78 µM and 74.3 µM | [17] 86.3 µM and 85.9 µM and 86.9 µM

CC1=C(C(=O)Nc2ccccc2)SCCO1
active: [3] 50 µM | [5] 50 µM | [16] 50 µM
not listed: [19]
inactive: all other assays above

CC(C)Oc1cc(-n2nc(C(C)(C)C)oc2=O)c(Cl)cc1Cl
active: [4] 1.25 µM | [5] 4.73 µM | [19] 58.8 µM | [7] 2.52 µM | [8] 26 µM | [9] 77.4 µM | [10] 19.8 µM | [11] 69.8 µM | [14] 47.2 µM | [16] 32.4 µM | [17] 81.1 µM
inactive: [1] | [18] | [2] | [3] | [6] | [12] | [13] | [15]
